# Results from PubChem BioAssay.
# The source made the active and inactive calls. Rule as the data show it, unless noted: active = inhibition above about 80%; inactive = the rest.
# What was measured:
# [1] = LFS_MB_P medulloblastoma growth inhibition, cell-based, chromothripsis tumors, cisplatin or BGB combos (AID 1671449); details: LFS_MB_P medulloblastoma cells;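 also: cells exposed for 96 hours; 0% = vehicle DMSO and 100% = killing by high DMSO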
# [2] = HDN33 neuroblastoma growth inhibition, cell-based, chromothripsis tumors, cisplatin or BGB combos (AID 1671450); details: HDN33 neuroblastoma cells, stronger effect = higher value;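 also: cells exposed to compound for four days; 0% = vehicle DMSO and 100% = cell killing by high DMSO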
# [3] = ICB984 medulloblastoma cell growth inhibition, synergistic combos for chromothripsis tumors, cisplatin or BGB combos (AID 1671451; call rule not given here;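 also: cells exposed for 96 hours before readout; 0% = vehicle DMSO and 100% = killing by high DMSO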); details: ICB984 medulloblastoma cells, drug combinations, stronger effect = higher value
# [4] = LFS_MB_1R medulloblastoma cell growth inhibition, synergistic combos for chromothripsis tumors, cisplatin or BGB combos (AID 1671452); details: LFS_MB_1R medulloblastoma cells, stronger effect = higher value;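 also: cells exposed for 96 hours before readout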
# [5] = HTB85 osteosarcoma cell growth inhibition, synergistic combos for chromothripsis tumors, BGB or cisplatin IC20 combos (AID 1671453); details: HTB85 osteosarcoma cells, drug combinations, stronger effect = higher value;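 also: cells exposed for 96 hours before readout; 0% = vehicle DMSO and 100% = high DMSO killing control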
# [6] = CRL2098 osteosarcoma cell growth inhibition, synergistic combos for chromothripsis tumors, BGB or cisplatin IC20 combos (AID 1671454); details: CRL2098 osteosarcoma cells, drug combinations, stronger effect = higher value;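 also: cells exposed for 96 h before readout; 0% = vehicle DMSO and 100% = killing by high DMSO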
# [7] = HD-MB03 medulloblastoma cell growth inhibition, synergistic combos for chromothripsis tumors, BGB or cisplatin IC20 combos (AID 1671455; in the data active = inhibition above about 83%;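 also: 0% = vehicle DMSO and 100% = high DMSO as cytotoxic control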); details: HD-MB03 medulloblastoma cells, stronger effect = higher value
# [8] = UWB1.289 ovarian carcinoma cell growth inhibition, synergistic combos for chromothripsis tumors, BGB or cisplatin combos (AID 1671456); details: UWB1.289 ovarian carcinoma cells, stronger effect = higher value;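 also: cells exposed to compound for four days; 0% = vehicle DMSO and 100% = killing by high DMSO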
# [9] = LFS_MB_2R medulloblastoma cell growth inhibition, synergistic combos for chromothripsis tumors, cisplatin combos (AID 1671457); details: LFS_MB_2R medulloblastoma cells, stronger effect = higher value;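 also: cells exposed to compound for four days before readout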
# [10] = MDA-MB-436 breast carcinoma cell growth inhibition, synergistic combos for chromothripsis tumors, BGB or cisplatin combos (AID 1671458; call rule not given here;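 also: cells exposed for 96 hours; 0% = vehicle DMSO and 100% = killing by high DMSO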); details: MDA-MB-436 breast carcinoma growth inhibition, drug combinations, stronger effect = higher value
# [11] = UWB1.289_BRCA1 ovarian cancer growth, cell-based, BGB or cisplatin combinations (AID 1671459); details: UWB1.289 BRCA1 ovarian carcinoma, drug combinations, stronger effect = higher value
# [12] = human astrocyte viability loss, single and combined drugs, cytotoxicity control for chromothriptic childhood tumor combination screen, cell-based, BGB or cisplatin IC20 combos (AID 1671460); details: Human astrocytes, drug combinations, stronger effect = higher value;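 also: cells exposed to compounds for 96 hours before viability readout; 0% = vehicle and 100% = killing control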
# [13] = growth inhibition of BT084 medulloblastoma cells, cell-based, ICGC_MB145, cisplatin and BGB IC40 combos (AID 1671461); details: drug combinations, stronger effect = higher value;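 also: cells exposed to drugs for 96 hours; 0% = vehicle DMSO and 100% = high DMSO full killing control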
# [14] = growth inhibition of RCMB18 medulloblastoma cells, cell-based, cisplatin and BGB IC40 combos (AID 1671462); details: stronger effect = higher value;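 also: cells exposed to compound for four days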
# [15] = growth inhibition of CRL1545 osteosarcoma cells, cell-based, cisplatin and BGB IC20 combos (AID 1671464); details: stronger effect = higher value;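 also: cells exposed to compound for 96 hours before readout; 0% = vehicle DMSO and 100% = high DMSO killing control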
# [16] = at 0.5 µM, stronger effect = higher value
# [17] = measured here: combination with BGB IC20, at 0.005 µM
# [18] = measured here: combination with BGB IC40, at 0.005 µM
# [19] = measured here: combination with BGB IC40, at 0.05 µM
# [20] = measured here: combination with cisplatin, at 0.5 µM, stronger effect = higher value
# [21] = measured here: combination with cisplatin, at 5 µM, stronger effect = higher value
# [22] = measured here: with BGB IC20 combination, at 0.5 µM
# [23] = measured here: with cisplatin IC20 combination, at 0.5 µM
# [24] = measured here: 5 uM single agent, at 5 µM
# [25] = measured here: combination with cisplatin, at 0.5 µM
# [26] = measured here: combination with cisplatin, at 5 µM
# [27] = measured here: with BGB IC20, at 0.5 µM
# [28] = measured here: with BGB IC20, at 5 µM
# [29] = measured here: with cisplatin IC20, at 0.5 µM
# [30] = measured here: with cisplatin IC20, at 5 µM
# [31] = measured here: combination with BGB at IC20, at 0.5 µM
# [32] = measured here: combination with cisplatin at IC20, at 0.5 µM
# [33] = measured here: combo with BGB at IC20, at 0.5 µM
# [34] = measured here: combo with cisplatin at IC20, at 0.5 µM
# [35] = measured here: inhibition with BGB combination, at 0.05 µM
# [36] = measured here: inhibition with cisplatin combination, at 0.05 µM
# [37] = measured here: BGB combination, at 0.5 µM
# [38] = measured here: BGB combination, at 5 µM
# [39] = measured here: cisplatin combination, at 0.5 µM
# [40] = measured here: cisplatin combination, at 5 µM
# [41] = BGB combination, concentration series, at 5 µM
# [42] = cisplatin combination, concentration series, at 5 µM
# [43] = measured here: combo with BGB IC20, at 0.5 µM
# [44] = measured here: combo with cisplatin IC20, at 0.5 µM
# [45] = cisplatin combination, at 0.5 µM
# [46] = measured here: BGB IC40 combination 0.05 uM, at 0.05 µM
# [47] = measured here: BGB IC40 combination, at 0.05 µM
compound,measurement,setting,value
CON=C1CN(c2nc3c(cc2F)c(=O)c(C(=O)O)cn3C2CC2)CC1CN (stereo unspecified),inhibition,[1]; [16],-25.3% (inactive)
same,inhibition,[1]; [17],-14.3%
same,inhibition,[1]; [18],-29%
same,inhibition,[1]; [19],-34.5%
same,inhibition,[1]; [20],-40.3%
same,inhibition,[1]; [21],-32.3%
same,inhibition,"[2]; BGB combo, at 5 µM",-16.7%
same,inhibition,[2]; at 0.5 µM,7.67% (inactive)
same,inhibition,"[2]; cisplatin combo, at 5 µM",-7.53%
same,inhibition,[2]; [22],8.62%
same,inhibition,[2]; [23],24.5%
same,inhibition,"[2]; single agent, at 5 µM",-10.6%
same,inhibition,"[3]; BGB IC20 combo, at 0.005 µM",-9.19%
same,inhibition,"[3]; BGB IC40 combo, at 0.005 µM",-11.5%
same,inhibition,"[3]; BGB IC40 combo, at 0.05 µM",-24.2%
same,inhibition,[3]; at 0.5 µM,-23.7% (inactive)
same,inhibition,"[3]; cisplatin combo, at 0.05 µM",-30.6%
same,inhibition,"[3]; cisplatin combo, at 0.5 µM",-28.8%
same,inhibition,"[3]; cisplatin combo, at 5 µM",-12.6%
same,inhibition,[3]; [24],-12.7%
same,inhibition,[4]; at 0.5 µM,-19.1% (inactive)
same,inhibition,[4]; [19],-15.4%
same,inhibition,[4]; [25],-33.2%
same,inhibition,[4]; [26],-30.4%
same,inhibition,[5]; at 0.5 µM,5.68% (inactive)
same,inhibition,[5]; [27],30.9%
same,inhibition,[5]; [28],13.1%
same,inhibition,[5]; [29],-15.5%
same,inhibition,[5]; [30],2.1%
same,inhibition,"[5]; single agent, at 5 µM",3.62%
same,inhibition,[6]; at 0.5 µM,-6.34% (inactive)
same,inhibition,[6]; [31],-22.3%
same,inhibition,[6]; [32],10.2%
same,inhibition,[7]; at 0.5 µM,-12.3% (inactive)
same,inhibition,[7]; [33],-16.7%
same,inhibition,[7]; [34],-12.2%
same,inhibition,[8]; at 0.5 µM,-4.81% (inactive)
same,inhibition,[8]; [35],-8.23%
same,inhibition,[8]; [36],-6.42%
same,inhibition,[9]; at 0.5 µM,-15.8% (inactive)
same,inhibition,[9]; [25],-15.1%
same,inhibition,[9]; [26],-25.5%
same,inhibition,[10]; at 0.5 µM,-11.3% (inactive)
same,inhibition,[10]; [37],-3.57%
same,inhibition,[10]; [38],-21.3%
same,inhibition,[10]; [39],-27.7%
same,inhibition,[10]; [40],-9.24%
same,inhibition,[11]; [41],-28.4%
same,inhibition,[11]; at 0.5 µM,-4.07% (inactive)
same,inhibition,[11]; [42],-3.27%
same,inhibition,[12]; at 0.5 µM,0.97% (inactive)
same,inhibition,[12]; [43],7.71%
same,inhibition,[12]; [44],2.88%
same,inhibition,[13]; at 0.5 µM,-10.5% (inactive)
same,inhibition,[13]; [45],-2.65%
same,inhibition,"[13]; cisplatin combination, at 5 µM",-140%
same,inhibition,[13]; [46],-26.9%
same,inhibition,"[13]; single agent, at 5 µM",-46.4%
same,inhibition,[14]; at 0.5 µM,-9.98% (inactive)
same,inhibition,"[14]; cisplatin combo, at 5 µM",24.4%
same,inhibition,[14]; [47],-6.9%
same,inhibition,[14]; [25],6.35%
same,inhibition,"[14]; single agent, at 5 µM",-19.4%
same,inhibition,[15]; at 0.5 µM,-0.16% (inactive)
same,inhibition,[15]; [22],-14.3%
same,inhibition,[15]; [23],5.39%
same,inhibition,"[15]; single agent, at 0.05 µM",4.29%
same,inhibition,"[15]; single agent, at 5 µM",16.8%
C#CCC(CCCCCC)C(=O)O (stereo unspecified),inhibition,[1]; [16],5.69% (inactive)
same,inhibition,[1]; [17],3.1%
same,inhibition,[1]; [18],30.2%
same,inhibition,[1]; [19],36.1%
same,inhibition,[1]; [20],3.27%
same,inhibition,[1]; [21],-9.45%
same,inhibition,"[2]; BGB combo, at 5 µM",13.8%
same,inhibition,[2]; at 0.5 µM,8.32% (inactive)
same,inhibition,"[2]; cisplatin combo, at 5 µM",-0.039%
same,inhibition,[2]; [22],10.2%
same,inhibition,[2]; [23],-1.96%
same,inhibition,"[2]; single agent, at 5 µM",-0.563%
same,inhibition,"[3]; BGB IC20 combo, at 0.005 µM",-2.69%
same,inhibition,"[3]; BGB IC40 combo, at 0.005 µM",-16%
same,inhibition,"[3]; BGB IC40 combo, at 0.05 µM",-11.6%
same,inhibition,[3]; at 0.5 µM,-6.37% (inactive)
same,inhibition,"[3]; cisplatin combo, at 0.05 µM",-16%
same,inhibition,"[3]; cisplatin combo, at 0.5 µM",-14.1%
same,inhibition,"[3]; cisplatin combo, at 5 µM",-27.6%
same,inhibition,[3]; [24],-4.43%
same,inhibition,[4]; at 0.5 µM,3.82% (inactive)
same,inhibition,[4]; [19],-10%
same,inhibition,[4]; [25],-6.41%
same,inhibition,[4]; [26],2.32%
same,inhibition,[5]; at 0.5 µM,6.28% (inactive)
same,inhibition,[5]; [27],4.58%
same,inhibition,[5]; [28],-11%
same,inhibition,[5]; [29],-9.52%
same,inhibition,[5]; [30],-7.57%
same,inhibition,"[5]; single agent, at 5 µM",22.7%
same,inhibition,[6]; at 0.5 µM,2.92% (inactive)
same,inhibition,[6]; [31],26.1%
same,inhibition,[6]; [32],6.9%
same,inhibition,[7]; at 0.5 µM,3.15% (inactive)
same,inhibition,[7]; [33],0.099%
same,inhibition,[7]; [34],2.13%
same,inhibition,[8]; at 0.5 µM,4.47% (inactive)
same,inhibition,[8]; [35],5.84%
same,inhibition,[8]; [36],2.18%
same,inhibition,[9]; at 0.5 µM,-4.49% (inactive)
same,inhibition,[9]; [25],5.98%
same,inhibition,[9]; [26],6.31%
same,inhibition,[10]; at 0.5 µM,-1.28% (inactive)
same,inhibition,[10]; [37],-4.71%
same,inhibition,[10]; [38],-7.63%
same,inhibition,[10]; [39],-0.109%
same,inhibition,[10]; [40],-1.88%
same,inhibition,[11]; [41],-4.85%
same,inhibition,[11]; at 0.5 µM,3.74% (inactive)
same,inhibition,[11]; [42],16.5%
same,inhibition,[12]; at 0.5 µM,6.72% (inactive)
same,inhibition,[12]; [43],20.5%
same,inhibition,[12]; [44],9.45%
same,inhibition,[13]; at 0.5 µM,8.59% (inactive)
same,inhibition,[13]; [45],9.78%
same,inhibition,"[13]; cisplatin combination, at 5 µM",1.82%
same,inhibition,[13]; [46],2.2%
same,inhibition,"[13]; single agent, at 5 µM",14.4%
same,inhibition,[14]; at 0.5 µM,-5.37% (inactive)
same,inhibition,"[14]; cisplatin combo, at 5 µM",23.5%
same,inhibition,[14]; [47],5.44%
same,inhibition,[14]; [25],22%
same,inhibition,"[14]; single agent, at 5 µM",-15.4%
same,inhibition,[15]; at 0.5 µM,-23% (inactive)
same,inhibition,[15]; [22],-43.7%
same,inhibition,[15]; [23],-12.7%
same,inhibition,"[15]; single agent, at 0.05 µM",0.433%
same,inhibition,"[15]; single agent, at 5 µM",16.3%
